This excerpt belongs to a sample that is enriched for hits.
Pf Dd2 growth: inhibitors of Plasmodium falciparum Dd2 growth. P. falciparum Dd2 growth, SYBR Green, 72 h. Potency, µM (highest dose often 28.9 µM), for inactives: at the top dose activity, negative = inhibition, usual class: inhibitors. 120,000 compounds, 4.3% hits; active = well fitted inhibition curve with a large enough effect;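 note: plate controls were DMSO vehicle for no effect and reference drug for full effect; nearly all actives have a fitted effect of over 65% in size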
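Infected erythrocytes (Dd2, 0.3% parasitemia, 2.5% hematocrit final) are added to compound in RPMI-1640/Albumax II medium, grown 72 h at 37C in low oxygen, then lysed with saponin/Triton-X containing SYBR Green and read by fluorescence.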
* marks the source's active call; other numbers are inactive results; [ ] = dose if it differs, or a comment. Potency is the fitted concentration of half-maximal effect.

What do the screens show for `Cc1ccc(CSc2nc(N)cc(N3CCN(CCCO)CC3)n2)cc1`?
Pf Dd2 growth: inactive

Results for COc1ccc(C(=O)N2CC(c3nnc(-c4ccncc4)o3)C3(CCOCC3)C2)cc1 (stereo not drawn) ?
Pf Dd2 growth: -21%

Results for COc1ccccc1CCC(=O)Nc1cccn2nc(C(C)C)nc12 ?
Pf Dd2 growth: 10µM*

How did COC[C@@H]1CN(S(=O)(=O)Cc2ccccc2)C[C@H]1c1ccncc1 do in these assays?
Pf Dd2 growth: 0%

Results for COc1ccc(C(=O)N2CC[C@@H]3CN(c4cnccn4)[C@@H]3C2)c(OC)n1 ?
Pf Dd2 growth: -8%

How did CC(C)(C)C1CCc2c(sc(NC(=O)c3ccco3)c2C(=O)Nc2ccccc2Cl)C1 (stereo not drawn) do in these assays?
Pf Dd2 growth: 56%

How did CC1(C(=O)Nc2ccc(F)cc2)CN(Cc2ccccc2)Cc2ccc(N3CCOCC3)nc21 (stereo not drawn) do in these assays?
Pf Dd2 growth: 6.3µM*

What do the screens show for `CN(C)S(=O)(=O)N1CCCN(S(=O)(=O)c2ccccc2)CCC(=O)NCC1`?
Pf Dd2 growth: -2%

Results for O=C(NCc1cccs1)c1ccc(Cn2c(SCc3ccc(F)cc3)nc3cccnc32)cc1 ?
Pf Dd2 growth: -19%

What do the screens show for `CCOC(=O)c1ccc(NC(=O)Cn2cc(C(=O)c3cccs3)c3ccccc32)cc1`?
Pf Dd2 growth: -4%

What do the screens show for `CCOC(=O)COc1ccc(/C=C(\C#N)c2nc3ccc(C)cc3[nH]2)cc1OC`?
Pf Dd2 growth: inactive

Results for Cc1cccc(Cn2c(CN3CCC(C(=O)NCc4cccnc4)CC3)cc3ccccc32)c1 ?
Pf Dd2 growth: inactive

What do the screens show for `Cc1cccc2nnc(N3CCN(C(=O)CCc4ccccc4)CC3)n12`?
Pf Dd2 growth: -14%

Results for O=C(COc1ccccc1)NCc1ccc2c(c1)CCN2C(=O)c1ccc(Cl)cc1 ?
Pf Dd2 growth: 62%

How did O=C(NC[C@H]1Cn2c(-c3ccc(F)cc3)cnc2CO1)c1ccc(Cl)cc1 do in these assays?
Pf Dd2 growth: inactive

Results for Cc1nc(C2CC(NC(=O)c3cnc(N)nc3C(F)(F)F)C2)cc(=O)[nH]1 (stereo not drawn) ?
Pf Dd2 growth: -4%

What do the screens show for `CCc1nc2cc(N3CCCC(C(=O)NC4CC4)C3)cnc2nc1CC` (stereo not drawn)?
Pf Dd2 growth: inactive

What do the screens show for `COc1ccc(C(=O)N2CCOC[C@H](Oc3cccnc3)C2)cc1`?
Pf Dd2 growth: 20%[44.1 µM]

Results for CO[C@H]1C(=O)N(C(C)C)[C@H]1C1CCN(Cc2cccc(C#N)c2)CC1 ?
Pf Dd2 growth: 10µM*

Results for COCCc1noc(C2Cc3ccccc3N2C(=O)Nc2ccc(C)c(C)c2)n1 (stereo not drawn) ?
Pf Dd2 growth: 11%[5.79 µM]

How did CCc1cc(=O)n(CC(=O)Nc2ccccc2OC)c(N2CCOCC2)n1 do in these assays?
Pf Dd2 growth: 11µM*

What do the screens show for `CC(C)(C)OC(=O)N1CCC(c2c(C(=O)NCc3ccccn3)cnn2-c2ccccc2Cl)CC1`?
Pf Dd2 growth: inactive

How did Cn1cc(Cl)cc1C(=O)N1CCCC(c2ccc(C(=O)O)cc2)C1 (stereo not drawn) do in these assays?
Pf Dd2 growth: inactive

Results for COc1ccccc1N1CCN(C(=O)c2cc(S(=O)(=O)N3CCC(C)CC3)cn2C)CC1 ?
Pf Dd2 growth: 8.9µM*

What do the screens show for `CCCNC(=O)N1CCC(n2c(C)cnc2C2CCOCC2)CC1`?
Pf Dd2 growth: 11%

Results for Cc1ccc(-c2ccc(C=O)cc2)cc1Cl ?
Pf Dd2 growth: 8%[44.1 µM]

Results for CCCNC(=O)NCC1(COc2ccc(S(C)(=O)=O)cc2)C[C@@H](O)[C@@H](O)C1 (stereo partly drawn) ?
Pf Dd2 growth: 6%[44.1 µM]

What do the screens show for `CC1(c2ccccc2)N(Cc2cccnc2)C(=O)OC12CCN(C(=O)Cc1cccc(F)c1)CC2` (stereo not drawn)?
Pf Dd2 growth: inactive

Results for Cc1ccc2ncc(S(=O)(=O)c3ccccc3)c(N3CCCCC3C)c2c1 (stereo not drawn) ?
Pf Dd2 growth: 10µM*

What do the screens show for `CN1CCC(NC(=O)C2CCCN(S(C)(=O)=O)CCC(=O)NCC2)CC1` (stereo not drawn)?
Pf Dd2 growth: 19%

Results for CCCNC(=O)c1ccc(-n2c(-c3ccccc3)cc3c2CCC(C)C3)cc1 (stereo not drawn) ?
Pf Dd2 growth: inactive

Results for N#Cc1ccc(CN2CCC3(CC2)COCCN3C(=O)OCc2ccccc2)cc1 ?
Pf Dd2 growth: inactive

What do the screens show for `CCCN(CCC)CCCNC(=O)C1CCN(S(=O)(=O)c2cccc3nsnc23)CC1`?
Pf Dd2 growth: inactive

How did O=C(Cn1c2ncccc2c(=O)n1-c1ccccc1)Nc1ccc(Cl)cc1C(F)(F)F do in these assays?
Pf Dd2 growth: 8%

What do the screens show for `CCN(CC)CCCNC(=O)Cn1ncc2c3ccccc3n(Cc3ccccc3)c2c1=O`?
Pf Dd2 growth: -22%

What do the screens show for `COc1ccc(C(=O)NCCn2cc(SCC(=O)Nc3ccc4c(c3)OCCO4)c3ccccc32)cc1OC`?
Pf Dd2 growth: inactive

From PubChem
